# According to article PMC7862700, “An all-to-all approach to the identification of sequence-specific readers for epigenetic DNA modifications on cytosine”:
# Key:
# Experiment in all cases: DAPPL (digital affinity profiling via proximity ligation, sequencing); 10 mM Tris-HCl pH 7.5, 50 mM NaCl, 1 mM DTT, 4% glycerol, room temperature, 30 min; GST-TFs on glutathione beads, 16-mer random dsDNA library, 0.1% formaldehyde crosslink after washing; high values mean tight binding
# FEV = biological target: T1, FEV (Homo sapiens, UniProt Q99581 1-238); conditions: protein: recombinant; tags: N-terminal GST; dsDNA, one strand shown
# T1 sequence: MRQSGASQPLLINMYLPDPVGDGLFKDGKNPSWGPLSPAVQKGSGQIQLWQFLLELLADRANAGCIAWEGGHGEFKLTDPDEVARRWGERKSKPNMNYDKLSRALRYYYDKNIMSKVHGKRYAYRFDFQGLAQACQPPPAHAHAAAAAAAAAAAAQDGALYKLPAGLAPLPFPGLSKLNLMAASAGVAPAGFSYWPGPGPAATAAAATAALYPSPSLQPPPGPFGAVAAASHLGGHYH
# Outline: (§1)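 After expression in yeast as GST fusions, human transcription factors were bound to glutathione beads, DNA-barcoded and mixed with a tag-only sample. The pools were incubated with 200 nmole of a 16-mer random double-stranded DNA library in Tris/NaCl/DTT/glycerol buffer (30 min, room temperature), washed and crosslinked with 0.1% formaldehyde. Proximity ligation with BsaI/T4 ligase ran for 1 h at 37 °C, before PCR amplification and sequencing on an Illumina NextSeq500. Binding signal is a hexamer's read frequency for a factor divided by its frequency for the tag-only sample.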
# ETV5 = ETV5 (Homo sapiens, UniProt P41161 1-510); conditions: protein: recombinant; tags: N-terminal GST; dsDNA, one strand shown
# Outline: as §1
# HSF1 = HSF1 (Homo sapiens, UniProt Q00613 1-529); conditions: protein: recombinant; tags: N-terminal GST; chain copies: 3; dsDNA, one strand shown
# Outline: as §1
# SPIC = biological target: T2, SPIC (Homo sapiens, UniProt Q8N5J4 1-248); conditions: protein: recombinant; tags: N-terminal GST; dsDNA, one strand shown
# T2 sequence: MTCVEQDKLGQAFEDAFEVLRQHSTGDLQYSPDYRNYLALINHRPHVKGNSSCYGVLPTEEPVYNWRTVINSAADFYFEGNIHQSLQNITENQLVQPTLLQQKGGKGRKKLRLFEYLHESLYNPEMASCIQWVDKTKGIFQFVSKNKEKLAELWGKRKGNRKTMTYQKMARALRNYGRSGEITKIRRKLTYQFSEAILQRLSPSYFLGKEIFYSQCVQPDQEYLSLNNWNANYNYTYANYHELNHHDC
# Outline: as §1
# ELF4 = ELF4 (Homo sapiens, UniProt Q99607 1-663); conditions: protein: recombinant; tags: N-terminal GST; dsDNA, one strand shown
# Outline: as §1
# ELK4 = biological target: T3, ELK4 (Homo sapiens, UniProt P28324-2 1-405); conditions: protein: recombinant; tags: N-terminal GST; dsDNA, one strand shown
# T3 sequence: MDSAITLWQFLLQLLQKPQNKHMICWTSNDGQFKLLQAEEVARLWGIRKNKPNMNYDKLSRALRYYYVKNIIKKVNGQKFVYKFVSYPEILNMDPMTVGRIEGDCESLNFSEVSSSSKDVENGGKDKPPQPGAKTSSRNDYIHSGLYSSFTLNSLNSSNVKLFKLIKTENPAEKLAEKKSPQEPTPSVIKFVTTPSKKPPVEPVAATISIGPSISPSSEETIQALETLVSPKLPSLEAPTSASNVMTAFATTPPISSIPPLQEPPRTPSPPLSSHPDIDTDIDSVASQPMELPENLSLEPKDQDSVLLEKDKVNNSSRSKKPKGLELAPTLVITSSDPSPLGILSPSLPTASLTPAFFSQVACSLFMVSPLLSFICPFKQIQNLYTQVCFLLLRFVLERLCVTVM
# Outline: as §1
# ETV2 = biological target: T4, ETV2 (Homo sapiens, UniProt O00321 1-342); conditions: protein: recombinant; tags: N-terminal GST; dsDNA, one strand shown
# T4 sequence: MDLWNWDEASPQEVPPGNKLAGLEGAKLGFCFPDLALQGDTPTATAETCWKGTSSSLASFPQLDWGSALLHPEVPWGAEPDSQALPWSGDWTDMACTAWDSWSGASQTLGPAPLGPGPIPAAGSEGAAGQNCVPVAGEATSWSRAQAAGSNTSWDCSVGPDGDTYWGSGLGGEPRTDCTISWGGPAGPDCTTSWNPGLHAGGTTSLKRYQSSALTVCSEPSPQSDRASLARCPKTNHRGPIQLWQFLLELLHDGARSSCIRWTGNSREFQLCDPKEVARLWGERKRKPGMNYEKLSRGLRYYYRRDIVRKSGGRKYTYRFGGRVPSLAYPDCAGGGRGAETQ
# Outline: as §1
# ELF3 = biological target: T5, ELF3 (Homo sapiens, UniProt P78545 1-371); conditions: protein: recombinant; tags: N-terminal GST; dsDNA, one strand shown
# T5 sequence: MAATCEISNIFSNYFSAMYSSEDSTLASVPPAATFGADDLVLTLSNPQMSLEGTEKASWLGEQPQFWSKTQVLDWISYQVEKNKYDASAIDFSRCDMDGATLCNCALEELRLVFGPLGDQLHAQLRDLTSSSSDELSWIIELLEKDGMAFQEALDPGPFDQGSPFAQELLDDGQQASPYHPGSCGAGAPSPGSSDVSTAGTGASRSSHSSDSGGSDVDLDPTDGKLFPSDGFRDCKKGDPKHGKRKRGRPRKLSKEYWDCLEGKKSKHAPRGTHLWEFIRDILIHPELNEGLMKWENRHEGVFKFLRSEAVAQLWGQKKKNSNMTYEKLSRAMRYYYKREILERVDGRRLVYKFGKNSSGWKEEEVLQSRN
# Outline: as §1
# ETV1 = ETV1 (Homo sapiens, UniProt P50549 1-477); conditions: protein: recombinant; tags: N-terminal GST; dsDNA, one strand shown
# Outline: as §1
# Sequence of ETV1 (P50549 whole entry): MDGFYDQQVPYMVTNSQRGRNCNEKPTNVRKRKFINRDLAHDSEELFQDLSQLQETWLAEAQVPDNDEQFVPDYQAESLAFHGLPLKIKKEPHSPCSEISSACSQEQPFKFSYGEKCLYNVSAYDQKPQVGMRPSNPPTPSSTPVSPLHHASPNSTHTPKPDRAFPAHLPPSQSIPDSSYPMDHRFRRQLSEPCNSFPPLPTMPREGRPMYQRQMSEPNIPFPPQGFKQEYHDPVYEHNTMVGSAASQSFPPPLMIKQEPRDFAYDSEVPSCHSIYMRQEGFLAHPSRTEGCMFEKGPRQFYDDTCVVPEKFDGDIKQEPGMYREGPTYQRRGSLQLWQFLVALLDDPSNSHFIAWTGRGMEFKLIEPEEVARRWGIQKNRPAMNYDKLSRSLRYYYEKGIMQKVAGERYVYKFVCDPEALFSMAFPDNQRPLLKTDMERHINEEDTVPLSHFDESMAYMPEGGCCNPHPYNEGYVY
# Sequence of ELF4 (Q99607 whole entry): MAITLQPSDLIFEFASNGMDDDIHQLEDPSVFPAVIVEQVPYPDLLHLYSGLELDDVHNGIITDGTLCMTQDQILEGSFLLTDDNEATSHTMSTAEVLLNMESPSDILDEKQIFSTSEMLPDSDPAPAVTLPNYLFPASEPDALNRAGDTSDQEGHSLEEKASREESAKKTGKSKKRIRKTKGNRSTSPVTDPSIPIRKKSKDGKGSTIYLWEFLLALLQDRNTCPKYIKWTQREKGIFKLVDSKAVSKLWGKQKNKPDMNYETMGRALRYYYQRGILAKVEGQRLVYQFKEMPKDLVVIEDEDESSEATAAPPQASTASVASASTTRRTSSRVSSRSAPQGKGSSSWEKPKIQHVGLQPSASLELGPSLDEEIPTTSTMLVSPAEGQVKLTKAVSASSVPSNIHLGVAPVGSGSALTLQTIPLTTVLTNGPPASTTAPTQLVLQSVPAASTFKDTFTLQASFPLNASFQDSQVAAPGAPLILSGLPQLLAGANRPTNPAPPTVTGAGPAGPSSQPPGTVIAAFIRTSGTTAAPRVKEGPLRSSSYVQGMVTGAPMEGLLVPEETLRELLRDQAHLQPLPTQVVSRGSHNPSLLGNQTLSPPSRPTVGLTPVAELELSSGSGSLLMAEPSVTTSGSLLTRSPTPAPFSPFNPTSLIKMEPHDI
# Sequence of ETV5 (P41161 whole entry): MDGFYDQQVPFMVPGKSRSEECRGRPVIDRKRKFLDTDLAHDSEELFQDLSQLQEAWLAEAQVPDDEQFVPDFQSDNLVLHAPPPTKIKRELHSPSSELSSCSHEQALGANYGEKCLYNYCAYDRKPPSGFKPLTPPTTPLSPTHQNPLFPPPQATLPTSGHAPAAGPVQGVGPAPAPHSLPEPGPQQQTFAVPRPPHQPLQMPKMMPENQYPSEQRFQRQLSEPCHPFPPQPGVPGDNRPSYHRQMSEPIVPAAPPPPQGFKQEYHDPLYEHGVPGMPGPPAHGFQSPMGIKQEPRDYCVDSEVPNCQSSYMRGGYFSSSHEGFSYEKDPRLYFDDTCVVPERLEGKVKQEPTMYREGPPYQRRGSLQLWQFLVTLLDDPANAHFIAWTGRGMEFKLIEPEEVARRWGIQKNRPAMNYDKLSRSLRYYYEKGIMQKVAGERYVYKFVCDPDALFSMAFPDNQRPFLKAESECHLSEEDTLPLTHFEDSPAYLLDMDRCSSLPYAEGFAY
# Sequence of HSF1 (Q00613 whole entry): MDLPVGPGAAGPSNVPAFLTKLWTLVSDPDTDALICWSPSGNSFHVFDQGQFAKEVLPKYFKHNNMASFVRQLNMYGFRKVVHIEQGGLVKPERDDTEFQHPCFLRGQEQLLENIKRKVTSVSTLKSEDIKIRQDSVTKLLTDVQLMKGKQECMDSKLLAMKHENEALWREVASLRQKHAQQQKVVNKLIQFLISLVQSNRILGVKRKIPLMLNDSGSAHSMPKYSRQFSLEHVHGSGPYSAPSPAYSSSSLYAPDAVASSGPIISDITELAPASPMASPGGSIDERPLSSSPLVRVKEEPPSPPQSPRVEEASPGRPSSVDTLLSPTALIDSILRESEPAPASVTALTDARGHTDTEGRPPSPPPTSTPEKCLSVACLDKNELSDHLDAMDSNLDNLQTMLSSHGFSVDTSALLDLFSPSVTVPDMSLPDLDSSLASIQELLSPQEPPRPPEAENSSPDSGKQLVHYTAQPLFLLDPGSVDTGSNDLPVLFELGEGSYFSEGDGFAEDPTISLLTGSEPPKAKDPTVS
sequence,measurement,setting,value
CCACTC,binding signal,FEV,"1.27 fold enrichment (6-mer frequency, TF over GST control)"
same,binding signal,ETV5,"1.23 fold enrichment (6-mer frequency, TF over GST control)"
same,binding signal,HSF1,"1.05 fold enrichment (6-mer frequency, TF over GST control)"
same,binding signal,SPIC,"1.27 fold enrichment (6-mer frequency, TF over GST control)"
same,binding signal,ELF4,"1.29 fold enrichment (6-mer frequency, TF over GST control)"
same,binding signal,ELK4,"1.49 fold enrichment (6-mer frequency, TF over GST control)"
same,binding signal,ETV2,"1.18 fold enrichment (6-mer frequency, TF over GST control)"
same,binding signal,ELF3,"1.14 fold enrichment (6-mer frequency, TF over GST control)"
same,binding signal,ETV1,"1.17 fold enrichment (6-mer frequency, TF over GST control)"
